Measurements reported in article PMC5540273 (PLoS ONE, 2017).
Where two headings read alike, the source gives them in different places.

What was measured:
AAK1 = conditions: n = 1
ABL1-nonphosphorylated = conditions: concentration: 1 μM,replicates: in singlicate; n = 1
ABL1-phosphorylated = conditions: concentration: 1 μM,replicates: in singlicate; n = 1
ABL2 = conditions: concentration: 1 μM,replicates: in singlicate; n = 1
ACVR1B = conditions: concentration: 1 μM,replicates: in singlicate; n = 1
ACVR1 = conditions: concentration: 1 μM,replicates: in singlicate; n = 1
ACVR2A = conditions: concentration: 1 μM,replicates: in singlicate; n = 1
ACVR2B = conditions: concentration: 1 μM,replicates: in singlicate; n = 1
ACVRL1 = conditions: concentration: 1 μM,replicates: in singlicate; n = 1
ADCK3 = test system: T1, ADCK3; conditions: concentration: 1 μM,replicates: in singlicate; n = 1
T1 construct: gene CABC1

[1] = concentration: 1 μM,replicates: in singlicate
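Note: KINOMEscan kinase panel screen.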

Question: Which “%Inh” value (AAK1; [1]) does the source give for Cc1ccc(Nc2ccnc(Nc3ccc4c(c3)CS(=O)(=O)C4)n2)cc1O.Cl [GW579362] here?
Answer: 80%

Question: What about the “%Inh” value (ABL1-nonphosphorylated) of the same compound?
Answer: 99.3%

Question: And the “%Inh” value (ABL1-phosphorylated)?
Answer: 99.8%

Question: What about the “%Inh” value (ABL2) of the same compound?
Answer: 99.3%

Question: And the “%Inh” value (ACVR1B)?
Answer: 84%

Question: What about the “%Inh” value (ACVR1) of the same compound?
Answer: 99.5%

Question: And the “%Inh” value (ACVR2A)?
Answer: 72%

Question: What about the “%Inh” value (ACVR2B) of the same compound?
Answer: 95.6%

Question: What about the “%Inh” value (ACVRL1) of the same compound?
Answer: 85%

Question: What about the “%Inh” value (ADCK3) of the same compound?
Answer: 8%

Question: With O=C(Nc1ccccc1)c1cccc(Oc2ccc3nccn3n2)c1 as the compound, how does the “%Inh” value (AAK1; [1]) read?
Answer: 1%

Question: What about the “%Inh” value (ABL1-nonphosphorylated) of the same compound?
Answer: 12%

Question: And the “%Inh” value (ABL1-phosphorylated)?
Answer: 0%

Question: What about the “%Inh” value (ABL2) of the same compound?
Answer: 3%

Question: And the “%Inh” value (ACVR1B)?
Answer: 5%

Question: And the “%Inh” value (ACVR1)?
Answer: 6%

Question: And the “%Inh” value (ACVR2A)?
Answer: 0%

Question: And the “%Inh” value (ACVR2B)?
Answer: 5%

Question: What about the “%Inh” value (ACVRL1) of the same compound?
Answer: 2%

Question: And the “%Inh” value (ADCK3)?
Answer: 19%

Question: COc1ccc(Nc2nccc(N3CCC(NC(=O)c4cccc(C#N)c4)C3)n2)cc1 (stereo not shown) [GSK1379730] was tested. Which “%Inh” value (AAK1; [1]) did it give?
Answer: 0%

Question: What about the “%Inh” value (ABL1-nonphosphorylated) of the same compound?
Answer: 0%

Question: And the “%Inh” value (ABL1-phosphorylated)?
Answer: 0%

Question: What about the “%Inh” value (ABL2) of the same compound?
Answer: 9%

Question: What about the “%Inh” value (ACVR1B) of the same compound?
Answer: 4%

Question: What about the “%Inh” value (ACVR1) of the same compound?
Answer: 24%

Question: What about the “%Inh” value (ACVR2A) of the same compound?
Answer: 0%

Question: And the “%Inh” value (ACVR2B)?
Answer: 0%

Question: And the “%Inh” value (ACVRL1)?
Answer: 0%

Question: What about the “%Inh” value (ADCK3) of the same compound?
Answer: 0%

Question: For FC(F)(F)c1cc(Br)cc(Nc2nccc(-c3cnn4ncccc34)n2)c1 [GW810578], which “%Inh” value (AAK1; [1]) is on record?
Answer: 32%

Question: What about the “%Inh” value (ABL1-nonphosphorylated) of the same compound?
Answer: 0%

Question: And the “%Inh” value (ABL1-phosphorylated)?
Answer: 0%

Question: And the “%Inh” value (ABL2)?
Answer: 0%

Question: What about the “%Inh” value (ACVR1B) of the same compound?
Answer: 6%

Question: And the “%Inh” value (ACVR1)?
Answer: 15%

Question: What about the “%Inh” value (ACVR2A) of the same compound?
Answer: 13%

Question: What about the “%Inh” value (ACVR2B) of the same compound?
Answer: 2%

Question: What about the “%Inh” value (ACVRL1) of the same compound?
Answer: 25%

Question: And the “%Inh” value (ADCK3)?
Answer: 10%

Question: For Cc1cccc2c(-c3ccncc3)c(-c3ccc(F)cc3)nn12.Cl [GW461487], which “%Inh” value (AAK1; [1]) is on record?
Answer: 14%

Question: What about the “%Inh” value (ABL1-nonphosphorylated) of the same compound?
Answer: 0%

Question: What about the “%Inh” value (ABL1-phosphorylated) of the same compound?
Answer: 0%

Question: And the “%Inh” value (ABL2)?
Answer: 5%

Question: And the “%Inh” value (ACVR1B)?
Answer: 18%

Question: What about the “%Inh” value (ACVR1) of the same compound?
Answer: 9%

Question: And the “%Inh” value (ACVR2A)?
Answer: 0%

Question: And the “%Inh” value (ACVR2B)?
Answer: 11%

Question: And the “%Inh” value (ACVRL1)?
Answer: 0%

Question: And the “%Inh” value (ADCK3)?
Answer: 18%

Question: Cc1ccn2nc(-c3ccc(F)cc3)c(-c3ccncc3)c2c1.Cl [GW457859] was tested. Which “%Inh” value (AAK1; [1]) did it give?
Answer: 0%

Question: And the “%Inh” value (ABL1-nonphosphorylated)?
Answer: 0%

Question: What about the “%Inh” value (ABL1-phosphorylated) of the same compound?
Answer: 0%

Question: What about the “%Inh” value (ABL2) of the same compound?
Answer: 0%

Question: What about the “%Inh” value (ACVR1B) of the same compound?
Answer: 0%

Question: And the “%Inh” value (ACVR1)?
Answer: 9%

Question: What about the “%Inh” value (ACVR2A) of the same compound?
Answer: 0%

Question: What about the “%Inh” value (ACVR2B) of the same compound?
Answer: 32%

Question: What about the “%Inh” value (ACVRL1) of the same compound?
Answer: 0%

Question: And the “%Inh” value (ADCK3)?
Answer: 17%

Question: Cl.Cl.NC[C@H](CC1CCCCC1)NC(=O)c1ccc(-c2ccnc3[nH]ccc23)s1 [GSK1581428] was tested. Which “%Inh” value (AAK1; 1 µM) did it give?
Answer: 75%
